The sample as a whole holds a higher share of hits than the screen did.
PL synth Enamine = animal cell phospholipid biosynthesis inhibition, Enamine screen | ZR-82 CHO cells, pyrene fatty acid UV survival, CellTiter Blue; peroxisome-deficient CHO-K1 mutant line; plus DGAT-1, DGAT-2 and ACAT inhibitors | AID 1347385 | 0.4% of 20,000 active | calls only at 10 µM;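 active means cell survival signal 2 SD away from solvent-only control wells, confirmed on one or two retests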;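 further: 3 h compound exposure then viability read about one day after UV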
The depositor's hits bear a star; i = inactive; + = active, no number.

SMILES | PL synth Enamine
O=C1CC2(CCCC2)C(=O)N1Cc1nc(-c2ccsc2)no1 | i
c1csc(-c2nc(CSc3nnc(C4CC4)n3C3CC3)cs2)c1 | i
CCOC(=O)c1c(C)oc2nc(Cn3nc(C)c([N+](=O)[O-])c3C)nc(N)c12 | i
Fc1ccc(/C=N/Nc2nncc3ccccc23)cc1F | i
C/C(=N\Nc1ncnc2sc(C)c(C)c12)c1ccc(Cl)s1 | +
O=[N+]([O-])c1cc(S(=O)(=O)N/N=C2\CCc3ccccc32)ccc1Cl | i
Cc1sc2ncnc(NC3CCC(O)CC3)c2c1C (configuration not stated) | i
CN1/C(=C\C=N\N=C2c3ccccc3-c3ccccc32)C(C)(C)c2ccccc21 | +
C(=C(c1nc2ccccc2s1)c1nc2ccccc2s1)c1cccs1 | i
CN1/C(=C\C=Nc2c(F)c(F)c(F)c(F)c2F)C(C)(C)c2ccccc21 | i
O=C1Nc2ccc(Br)cc2C1=C(c1nc2ccccc2s1)c1nc2ccccc2s1 | +
C/C(=N\n1c(-c2ccc(OC(F)F)cc2)csc1=NC(C)C)c1ccc(-n2ccnc2)cc1 | +
Cc1[nH]c(=S)[nH]c(=O)c1CCO | i
Cc1ccc(-c2nnc(-n3nnc4cc(C)c(C)cc43)c3ccccc23)cc1C | i
Cc1cccc(NP2(=S)/C(=C3/N(C)c4ccccc4C3(C)C)C=Nc3c2c(C)nn3-c2ccccc2)c1 (configuration not stated) | i
CC(Nc1cc(N2CCNCC2)ccc1[N+](=O)[O-])C12CC3CC(CC(C3)C1)C2 (configuration not stated) | +
C(=C(c1nc2ccccc2s1)c1nc2ccccc2s1)c1ccc(-c2ccccc2)cc1 | i
Cc1c(C2Sc3ccccc3NC2=O)c2ccccn2c1C1Sc2ccccc2NC1=O (configuration not stated) | +
CC1SC(=Nc2ccc(S(=O)(=O)N3CCOCC3)cc2)NN=C1C12CC3CC(CC(C3)C1)C2 (configuration not stated) | i
CN(C)c1ccc(N=Cc2cc([N+](=O)[O-])ccc2OC(F)F)cc1 | i
Fc1ccc(NC(=S)Nc2ccc(Cl)c(Cl)c2)cc1Cl | i
Cc1sc2nc(-c3cccs3)nc(NCCCN3CCOCC3)c2c1C | i
NC(=O)NCCCC(=O)OCC(=O)c1ccc(Br)s1 | i
Cc1cc(C(C)(C)C)cc(S(=O)(=O)Oc2ccc(Nc3ccc([N+](=O)[O-])cc3[N+](=O)[O-])cc2)c1C | i
O=C1c2cc(Cl)c(Cl)cc2C(=O)N1CN1CCOCC1 | i
SMILES | PL synth Enamine
O=C(C1CCN(C2=NS(=O)(=O)c3ccccc32)CC1)N1CCN(c2ncccn2)CC1 | i
CN=c1scc(-c2ccc(Br)s2)n1/N=C1/C(=O)Nc2ccccc21 | i
COc1ccc(-c2noc(CSc3nnc(C4CC4)n3C3CC3)n2)cc1OC | i
Fc1ccc2c(c1)/C(=N\Nc1nc3ccccc3s1)CCS2 | +
C#CCn1c(CCCO)nc2ccccc21 | i
O=C(CSc1nnnn1C1CC1)c1ccc2c(c1)CCC2 | i
CCCn1ccnc1SC(C)C(=O)NC(N)=O (configuration not stated) | i
Nc1nc(=O)c2cccnc2s1 | i
CCCn1c(SCc2nnc(-c3ccco3)o2)n[nH]c1=O | i
O=S(=O)(c1ccc(F)c(F)c1F)N1CCNCC1 | i
C(=C\c1ccc2ccccc2n1)/c1ccc2c(c1)OCO2 | i
Cc1cc(C)nc(NNc2ncnc(N)c2[N+](=O)[O-])n1 | i
Cc1ccc(C(=O)C(C)Sc2nnc(-c3ccc4c(c3)OCO4)o2)cc1C (configuration not stated) | i
c1ccc2c(c1)OCC(c1nnc3n1N=C(c1ccc4c(c1)OCCO4)CS3)O2 (configuration not stated) | i
O=C(O)CC1Sc2ccccc2NC1=O (configuration not stated) | i
COCCN=c1scc(-c2ccc(OC(F)F)cc2)n1/N=C(\C)c1ccc2c(c1)OCO2 | i
Cc1cnc(C(=O)NCCCCCCNC(=O)c2cnc(C)cn2)cn1 | i
O=C(C[n+]1cc(-c2ccc(Br)cc2)n2c1CCCCC2)c1ccc2c(c1)OCCO2 | i
Cc1[nH]c2ccccc2c1N=Nc1ccccc1F | i
Fc1ccc(NN=C2c3ccccc3-c3ccccc32)cc1 | +
CC(NC1CC2CC=CC21)c1ccc(-n2ccnc2)cc1 (configuration not stated) | i
CN(C)c1ccc(/C=C/c2cccc[n+]2C)cc1 | i
CCc1nn2c(=O)cc(CSc3nnnn3C3CCCC3)nc2s1 | i
c1ccc(N=Nc2c3[nH]c4ccccc4nc-3c3ccccc23)cc1 | +
CC(C)NC(=S)N/N=C1\CCCCC1C1CCCCC1 (configuration not stated) | +
SMILES | PL synth Enamine
CN1/C(=C\P(=Nc2cccc3ccccc23)(Oc2cccc3ccccc23)c2ccccc2)C(C)(C)c2ccccc21 (configuration not stated) | i
O=[N+]([O-])c1cccc(NN=C2c3ccccc3-c3ccccc32)c1 | i
O=[N+]([O-])c1ccc2c(c1)S(=O)(=O)N=C1CCCN12 | i
O=[N+]([O-])c1ccc(N/N=C2\CCc3ccccc32)cc1 | +
Clc1ccc(/C=C/c2nc3cc(-c4ccccc4)ccc3o2)c(Cl)c1 | i
CC1=C/C(=N\NC(=S)NC2CCCCC2)CC1 | i
Cc1cc(Sc2ncnc(N)c2[N+](=O)[O-])ncn1 | +
Fc1cccc(F)c1/C=N/n1c(-c2cc3ccccc3o2)csc1=NCCc1ccccc1 | +
O=C(N/N=C1\CCSc2ccc(F)cc21)C1COc2ccccc2O1 (configuration not stated) | i
Nc1ccc([N+](=O)[O-])cc1C(F)(F)F | i
CC(NS(=O)(=O)c1ccc(F)c(F)c1)C12CC3CC(CC(C3)C1)C2 (configuration not stated) | i
Nc1ncc(-c2ccccc2)nn1 | i
FC(F)(F)c1cccc(/C=N/Nc2nncc3ccccc23)c1 | i
CCCCCn1nc(C)c(/C=N/Nc2nc(N)ncc2[N+](=O)[O-])c1C | i
Fc1ccc(NC(=S)NC2CCC(NC(=S)Nc3ccc(F)cc3)CC2)cc1 (configuration not stated) | i
CC1CCCC/C1=N\NC(=S)NC1CCCCC1 (configuration not stated) | i
COc1ccc(OC)c(-c2csc(=Nc3cccnc3)n2C2CCCC2)c1 | i
CCOP(=O)(OCC)C1(C)N(C)c2ccc(N=Nc3ccc([N+](=O)[O-])cc3)cc2C1(C)C (configuration not stated) | +
Cc1nc(N)sc1N=Nc1ccc(F)cc1 | +
O=C(CSc1nnc(-c2ccc3c(c2)OCO3)o1)CSc1nnc(-c2ccc3c(c2)OCO3)o1 | i
FC(F)Sc1ccc(NC(=S)NC2CCC(NC(=S)Nc3ccc(SC(F)F)cc3)CC2)cc1 (configuration not stated) | i
Cn1c(N)c(C(=O)COC(=O)c2cc(=O)[nH]c(=O)[nH]2)c(=O)n(C)c1=O | i
CN=c1scc(-c2ccccc2)n1/N=C/c1c[nH]c2ccccc12 | i
NC(=S)N/N=C/c1c[nH]c2ccccc12 | i
COc1ccc(-n2c(N)c(S(=O)(=O)c3ccc(Br)cc3)c3nc4ccccc4nc32)cc1 | i
SMILES | PL synth Enamine
C(=N\n1c(-c2ccco2)csc1=NCCc1ccccc1)/c1ccco1 | i
Cc1ccc(/C=C/C(=O)OCC(=O)c2ccc(Cl)s2)o1 | i
FC(F)(F)c1nc(Nc2ccc3c(c2)OCCCO3)c2ccccc2n1 | i
c1ccc(N/N=C2\CCCc3ccccc32)nc1 | i
CCCCCC(C)Nc1ncnc2sc3c(c12)CCC3 (configuration not stated) | i
Nc1ncc(Cc2ccc(F)cc2)s1 | i
CC1C/C(=N\NC(=S)NC2CCCCC2)CC(C)(C)C1 (configuration not stated) | +
